# Results filed as inconclusive are left out. The source made the active and inactive calls. The calls were made as follows: active = hit-call score of the fitted dose curve at least 0.9, where 1 is the maximum; inconclusive = response in the unintended direction; inactive = score below 0.9.
# What was measured:
# [1] = target: human Matrix Metalloproteinase-1 (MMP1), MMP1 (gene 4312) (UniProt P03956); experiment: NVS_ENZ_hMMP1: NovaScreen (NVS) Enzymatic Assay for human Matrix Metalloproteinase-1 (MMP1) (AID 2283181)
# human Matrix Metalloproteinase-1 (MMP1), MMP1 (gene 4312), sequence (P03956 whole entry, looked up): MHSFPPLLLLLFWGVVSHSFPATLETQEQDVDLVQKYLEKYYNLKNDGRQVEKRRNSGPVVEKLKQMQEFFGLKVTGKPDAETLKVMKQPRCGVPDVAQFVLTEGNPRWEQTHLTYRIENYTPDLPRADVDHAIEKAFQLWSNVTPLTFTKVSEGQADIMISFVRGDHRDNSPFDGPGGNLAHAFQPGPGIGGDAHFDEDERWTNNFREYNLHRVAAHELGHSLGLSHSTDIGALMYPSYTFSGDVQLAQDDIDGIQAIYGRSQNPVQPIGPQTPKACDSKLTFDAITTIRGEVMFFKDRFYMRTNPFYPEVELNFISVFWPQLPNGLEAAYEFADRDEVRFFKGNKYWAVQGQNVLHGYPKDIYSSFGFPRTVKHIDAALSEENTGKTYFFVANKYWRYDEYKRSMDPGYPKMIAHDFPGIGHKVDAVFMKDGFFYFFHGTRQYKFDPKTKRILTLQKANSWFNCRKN
# Method in brief: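 Human MMP1 enzyme activity measured by fluorescence 1 h after dosing, cell-free, with a specific substrate. Screened in duplicate at 25 uM; hits (e.g. 30% inhibition) run in concentration-response up to 50 uM; loss of signal versus DMSO.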
# [2] = target: human Protein Tyrosine Phosphatase Receptor Type C (PTPRC), PTPRC (gene 5788) (UniProt P08575); experiment: NVS_ENZ_hPTPRC: NovaScreen (NVS) Enzymatic Assay for human Protein Tyrosine Phosphatase Receptor Type C (PTPRC) (AID 2283212)
# human Protein Tyrosine Phosphatase Receptor Type C (PTPRC), PTPRC (gene 5788), sequence (P08575 whole entry, looked up): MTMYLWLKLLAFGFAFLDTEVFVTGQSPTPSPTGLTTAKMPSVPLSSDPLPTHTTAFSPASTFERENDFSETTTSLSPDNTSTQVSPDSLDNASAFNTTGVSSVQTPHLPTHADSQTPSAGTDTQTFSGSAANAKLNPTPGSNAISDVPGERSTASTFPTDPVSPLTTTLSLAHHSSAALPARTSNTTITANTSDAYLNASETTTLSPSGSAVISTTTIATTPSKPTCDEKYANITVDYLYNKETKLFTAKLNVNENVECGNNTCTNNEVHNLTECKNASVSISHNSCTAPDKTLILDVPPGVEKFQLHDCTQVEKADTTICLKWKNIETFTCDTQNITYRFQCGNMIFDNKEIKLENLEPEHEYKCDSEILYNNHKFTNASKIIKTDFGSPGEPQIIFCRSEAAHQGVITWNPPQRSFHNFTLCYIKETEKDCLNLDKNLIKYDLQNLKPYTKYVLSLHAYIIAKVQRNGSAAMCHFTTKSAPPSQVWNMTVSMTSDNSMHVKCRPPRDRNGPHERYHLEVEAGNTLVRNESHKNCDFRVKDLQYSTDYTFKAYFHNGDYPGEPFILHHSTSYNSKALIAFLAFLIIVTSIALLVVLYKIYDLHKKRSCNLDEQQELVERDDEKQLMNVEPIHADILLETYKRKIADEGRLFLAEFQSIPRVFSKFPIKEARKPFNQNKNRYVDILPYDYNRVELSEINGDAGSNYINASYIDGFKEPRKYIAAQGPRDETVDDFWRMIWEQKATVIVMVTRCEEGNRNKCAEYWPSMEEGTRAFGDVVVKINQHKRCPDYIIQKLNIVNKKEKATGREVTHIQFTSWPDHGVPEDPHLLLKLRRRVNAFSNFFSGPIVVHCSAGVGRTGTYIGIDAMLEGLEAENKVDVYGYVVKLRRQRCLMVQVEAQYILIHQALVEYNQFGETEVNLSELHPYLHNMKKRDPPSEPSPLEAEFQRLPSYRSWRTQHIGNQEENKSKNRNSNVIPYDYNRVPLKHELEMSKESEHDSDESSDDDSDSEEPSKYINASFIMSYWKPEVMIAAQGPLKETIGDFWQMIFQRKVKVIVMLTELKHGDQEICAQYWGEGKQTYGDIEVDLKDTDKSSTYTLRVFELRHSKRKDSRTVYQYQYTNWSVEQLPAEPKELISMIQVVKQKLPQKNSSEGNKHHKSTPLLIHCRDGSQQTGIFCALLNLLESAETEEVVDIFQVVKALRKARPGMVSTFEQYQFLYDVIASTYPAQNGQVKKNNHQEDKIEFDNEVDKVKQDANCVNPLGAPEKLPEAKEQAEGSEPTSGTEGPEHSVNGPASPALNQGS
# Method in brief: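 Yeast-extracted human PTPRC used in a cell-free colorimetric enzyme activity read-out, 1 h after dosing. Primary screen in duplicate at 25 uM; actives rerun in concentration-response up to 50 uM, DMSO as baseline.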
# [3] = target: human Mitogen-Activated Protein Kinase 1 (MAPK 1), MAPK1 (gene 5594) (UniProt P28482); experiment: NVS_ENZ_hMAPK1: NovaScreen (NVS) Enzymatic Assay for human Mitogen-Activated Protein Kinase 1 (MAPK 1) (AID 2283175)
# human Mitogen-Activated Protein Kinase 1 (MAPK 1), MAPK1 (gene 5594), sequence (P28482 whole entry, looked up): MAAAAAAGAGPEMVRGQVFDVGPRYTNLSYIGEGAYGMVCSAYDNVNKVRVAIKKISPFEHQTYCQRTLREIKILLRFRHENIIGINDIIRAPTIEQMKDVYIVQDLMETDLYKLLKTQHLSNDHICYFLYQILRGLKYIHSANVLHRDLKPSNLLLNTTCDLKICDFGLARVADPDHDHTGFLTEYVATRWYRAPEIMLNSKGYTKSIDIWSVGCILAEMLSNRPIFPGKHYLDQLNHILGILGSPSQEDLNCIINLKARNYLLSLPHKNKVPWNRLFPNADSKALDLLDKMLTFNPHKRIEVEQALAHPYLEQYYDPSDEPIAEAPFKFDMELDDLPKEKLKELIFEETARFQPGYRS
# Method in brief: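 Cell-free recombinant human MAPK1 enzymatic assay, fluorescence/electrophoretic mobility shift read at 1 h; loss of signal vs DMSO. Primary screen in duplicate at 25 uM; actives (e.g. ≥30% inhibition) run as concentration-response up to 50 uM.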
# [4] = target: Voltage-dependent N-type calcium channel subunit alpha-1B (Rattus norvegicus) (UniProt Q02294); experiment: NVS_IC_rCaChN: NovaScreen (NVS) Ion Channel Assay for rat Calcium Channel, Type N (CaChN) (AID 2283317)
# [5] = target: human Phosphatase and Tensin Homolog (PTEN), PTEN (gene 5728) (UniProt P60484); experiment: NVS_ENZ_hPTEN: NovaScreen (NVS) Enzymatic Assay for human Phosphatase and Tensin Homolog (PTEN) (AID 2283203)
# human Phosphatase and Tensin Homolog (PTEN), PTEN (gene 5728), sequence (P60484 whole entry, looked up): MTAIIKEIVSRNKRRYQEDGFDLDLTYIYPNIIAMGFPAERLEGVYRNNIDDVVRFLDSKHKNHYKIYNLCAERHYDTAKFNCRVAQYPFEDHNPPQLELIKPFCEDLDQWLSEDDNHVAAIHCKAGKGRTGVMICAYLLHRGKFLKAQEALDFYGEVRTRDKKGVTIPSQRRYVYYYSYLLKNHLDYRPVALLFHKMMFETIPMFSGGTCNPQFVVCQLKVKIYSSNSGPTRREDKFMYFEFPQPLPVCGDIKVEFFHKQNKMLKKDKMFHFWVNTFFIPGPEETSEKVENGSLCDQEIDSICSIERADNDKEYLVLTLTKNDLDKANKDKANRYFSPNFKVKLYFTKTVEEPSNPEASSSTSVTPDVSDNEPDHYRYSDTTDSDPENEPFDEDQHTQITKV
# Method in brief: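 Cell-free recombinant human PTEN with fluorescent substrate; product separated by electrophoretic mobility shift and read by fluorescence 1 h after dosing. Primary screen in duplicate at 25 uM, actives followed in concentration series versus DMSO.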
# [6] = target: human p21 Activated Kinase 4 (PAK4), PAK4 (gene 10298) (UniProt O96013); experiment: NVS_ENZ_hPAK4: NovaScreen (NVS) Enzymatic Assay for human p21 Activated Kinase 4 (PAK4) (AID 2283189)
# human p21 Activated Kinase 4 (PAK4), PAK4 (gene 10298), sequence (O96013 whole entry, looked up): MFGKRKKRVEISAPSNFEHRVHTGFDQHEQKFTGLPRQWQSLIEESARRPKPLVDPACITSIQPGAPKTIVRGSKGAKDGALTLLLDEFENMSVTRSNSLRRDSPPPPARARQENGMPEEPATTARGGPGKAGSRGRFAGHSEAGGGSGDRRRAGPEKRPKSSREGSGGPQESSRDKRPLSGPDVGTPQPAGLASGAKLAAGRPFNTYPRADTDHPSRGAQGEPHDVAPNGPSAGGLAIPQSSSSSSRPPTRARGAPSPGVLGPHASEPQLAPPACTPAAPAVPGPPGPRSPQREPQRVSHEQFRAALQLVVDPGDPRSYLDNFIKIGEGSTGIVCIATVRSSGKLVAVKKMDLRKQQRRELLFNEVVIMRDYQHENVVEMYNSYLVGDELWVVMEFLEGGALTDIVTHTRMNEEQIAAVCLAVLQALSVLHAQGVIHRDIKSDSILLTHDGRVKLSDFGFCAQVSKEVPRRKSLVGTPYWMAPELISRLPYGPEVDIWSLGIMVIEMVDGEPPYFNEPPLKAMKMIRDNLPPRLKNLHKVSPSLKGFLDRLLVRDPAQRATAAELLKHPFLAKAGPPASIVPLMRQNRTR
# Method in brief: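 Cell-free recombinant human PAK4 activity assay; fluorescent substrate and product separated by electrophoretic mobility shift, read 1 h after dosing. Initially tested in duplicate at 25 uM, relative to DMSO baseline.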
# [7] = target: bovine Gamma-Aminobutyric Acid Type A Receptor BDZ, alpha 1 site (GABARa1), GABRA1 (gene 780973) (UniProt P08219); experiment: NVS_LGIC_bGABARa1: NovaScreen (NVS) Ligand-Gated Ion Channel Assay for bovine Gamma-Aminobutyric Acid Type A Receptor BDZ, alpha 1 site (GABARa1) (AID 2283321)
# bovine Gamma-Aminobutyric Acid Type A Receptor BDZ, alpha 1 site (GABARa1), GABRA1 (gene 780973), sequence (P08219 whole entry, looked up): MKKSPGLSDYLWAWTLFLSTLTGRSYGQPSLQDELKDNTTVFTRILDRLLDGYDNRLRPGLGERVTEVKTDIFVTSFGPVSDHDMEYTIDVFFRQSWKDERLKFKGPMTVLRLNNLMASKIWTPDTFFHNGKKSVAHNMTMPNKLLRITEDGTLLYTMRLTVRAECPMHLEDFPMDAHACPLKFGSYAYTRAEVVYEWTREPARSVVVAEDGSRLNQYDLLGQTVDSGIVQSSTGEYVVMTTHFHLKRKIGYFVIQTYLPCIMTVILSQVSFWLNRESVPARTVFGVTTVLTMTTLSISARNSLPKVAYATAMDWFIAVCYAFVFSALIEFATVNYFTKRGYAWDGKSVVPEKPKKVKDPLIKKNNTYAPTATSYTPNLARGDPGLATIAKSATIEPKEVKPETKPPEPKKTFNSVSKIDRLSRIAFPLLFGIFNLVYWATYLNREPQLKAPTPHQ
# Method in brief: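 Radioligand competition binding on bovine cortical membranes, 0.75 h, filter-based scintillation counting. Primary single concentration 25 uM in duplicate; actives rerun in concentration-response to 50 uM max. Loss of signal fitted versus DMSO.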
# [8] = target: human Tyrosine Protein Kinase Receptor Tie-2 (Tie2), TEK (gene 7010) (UniProt Q02763); experiment: NVS_ENZ_hTie2: NovaScreen (NVS) Enzymatic Assay for human Tyrosine Protein Kinase Receptor Tie-2 (Tie2) (AID 2283225)
# Method in brief: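 Recombinant human Tie2 kinase activity was read cell-free by fluorescence with electrophoretic mobility shift, 1 hour after dosing. The screen used 25 uM in duplicate, then concentration-response up to 50 uM. Signal loss was scored against DMSO.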
# [9] = target: rat Monoamine Oxidase, MAO-B, Peripheral (MAOBP), Maob (gene 25750) (UniProt P19643); experiment: NVS_ENZ_rMAOBP: NovaScreen (NVS) Enzymatic Assay for rat Monoamine Oxidase, MAO-B, Peripheral (MAOBP) (AID 2283242)
# rat Monoamine Oxidase, MAO-B, Peripheral (MAOBP), Maob (gene 25750), sequence (P19643 whole entry, looked up): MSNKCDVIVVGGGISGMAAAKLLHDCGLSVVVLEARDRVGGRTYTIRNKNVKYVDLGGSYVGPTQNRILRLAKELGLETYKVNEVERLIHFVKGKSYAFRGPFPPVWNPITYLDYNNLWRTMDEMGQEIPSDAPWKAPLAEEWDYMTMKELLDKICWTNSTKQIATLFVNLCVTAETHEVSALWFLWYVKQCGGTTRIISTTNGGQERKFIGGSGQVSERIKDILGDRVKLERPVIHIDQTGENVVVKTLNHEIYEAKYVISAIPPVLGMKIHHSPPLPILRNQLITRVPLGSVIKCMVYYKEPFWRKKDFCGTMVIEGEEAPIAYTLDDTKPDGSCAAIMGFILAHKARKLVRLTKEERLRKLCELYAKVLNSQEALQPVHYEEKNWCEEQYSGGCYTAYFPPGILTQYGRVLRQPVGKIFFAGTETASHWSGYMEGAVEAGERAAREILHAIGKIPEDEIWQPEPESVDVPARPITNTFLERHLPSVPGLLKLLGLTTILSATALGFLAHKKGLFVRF
# [10] = test system: rat Monoamine Oxidase, MAO-A, Peripheral (MAOAP), gene 29253; experiment: NVS_ENZ_rMAOAP: NovaScreen (NVS) Enzymatic Assay for rat Monoamine Oxidase, MAO-A, Peripheral (MAOAP) (AID 2283237)
# Method in brief: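 Rat liver mitochondrial membranes served as the MAO-A source, with enzyme activity measured by radiometric scintillation counting 1.17 hours after dosing. Loss of signal was fitted against DMSO; primary screen used 25 uM in duplicate, follow-up used concentration series.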
# [11] = test system: rat Monoamine Oxidase, MAO-A, Central (MAOAC), gene 29253; experiment: NVS_ENZ_rMAOAC: NovaScreen (NVS) Enzymatic Assay for rat Monoamine Oxidase, MAO-A, Central (MAOAC) (AID 2283243);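 also: potency refers to inhibition seen as signal drop below DMSO baseline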
# Method in brief: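 Steps: rat brain protein extract dosed with test chemical (25 uM, duplicate, primary); incubated 1.5 h; radiolabelled product separated from substrate and counted. Signal loss versus DMSO scored as inhibition.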
# [12] = target: rat Monoamine Oxidase, MAO-B, Central (MAOBC), Maob (gene 25750) (UniProt P19643); experiment: NVS_ENZ_rMAOBC: NovaScreen (NVS) Enzymatic Assay for rat Monoamine Oxidase, MAO-B, Central (MAOBC) (AID 2283238)
# rat Monoamine Oxidase, MAO-B, Central (MAOBC), Maob (gene 25750), sequence (P19643 whole entry, looked up): as above
# Method in brief: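 MAO-B activity in rat brain tissue preparation, cell-free, measured radiometrically by scintillation counting 1.17 h after dosing. Screened in duplicate at 25 uM; actives then in concentration-response up to 50 uM. Loss of signal versus DMSO scored.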
# [13] = target: Bile acid receptor (Homo sapiens) (UniProt Q96RI1); experiment: NVS_NR_hFXR_Agonist: NovaScreen (NVS) Nuclear Receptor Binding Assay for human Farnesoid X Receptor Agonism (FXR) (AID 2283347)
# Bile acid receptor (Homo sapiens), sequence (Q96RI1 whole entry, looked up): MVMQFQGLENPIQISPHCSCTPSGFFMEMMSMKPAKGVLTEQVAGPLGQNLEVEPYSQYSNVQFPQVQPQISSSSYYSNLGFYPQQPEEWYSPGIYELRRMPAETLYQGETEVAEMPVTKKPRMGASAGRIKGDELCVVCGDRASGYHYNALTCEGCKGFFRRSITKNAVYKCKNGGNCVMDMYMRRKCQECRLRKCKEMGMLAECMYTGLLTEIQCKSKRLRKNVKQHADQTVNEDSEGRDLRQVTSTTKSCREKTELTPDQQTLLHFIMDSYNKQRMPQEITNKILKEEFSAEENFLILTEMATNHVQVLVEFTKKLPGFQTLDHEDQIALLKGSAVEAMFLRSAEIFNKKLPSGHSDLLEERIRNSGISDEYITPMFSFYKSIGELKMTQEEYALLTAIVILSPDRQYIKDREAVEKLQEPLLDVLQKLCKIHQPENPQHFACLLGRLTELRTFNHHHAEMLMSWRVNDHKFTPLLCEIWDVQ
# Method in brief: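 Cell-free TR-FRET binding assay with extracted human FXR protein, agonist format, read 1 h after dosing. Primary screen at 25 uM single concentration in duplicate, actives retested in concentration series; gain of signal versus DMSO.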
smiles,measurement,setting,value
CC(=O)O[C@]1(C(C)=O)CC[C@H]2[C@@H]3C=C(Cl)C4=CC(=O)[C@@H]5C[C@@H]5[C@]4(C)[C@H]3CC[C@@]21C,outcome,[1],inactive
CCCCc1nc2cccnc2n1Cc1ccc(-c2ccccc2-c2nnn[nH]2)cc1,AC50,[1],2.25 µM (active)
same,outcome,[2],inactive
CCCOc1ccc(S(=O)(=O)N2CCN(CC)CC2)cc1-c1nc2c(CC)n(Cc3ccccn3)nc2c(=O)[nH]1,outcome,[3],inactive
same,outcome,[4],inactive
O=C(Nc1ccc([N+](=O)[O-])cc1Cl)c1cc(Cl)ccc1O,outcome,[3],inactive
Nc1ccn([C@@H]2O[C@H](CO)[C@@H](O)[C@@H]2O)c(=O)n1,outcome,[3],inactive
Cc1cc(=O)[nH]c(=S)[nH]1,outcome,[1],inactive
CCCCOC(=O)CC(CC(=O)OCCCC)(OC(C)=O)C(=O)OCCCC,outcome,[1],inactive
Nc1ccc(C(=O)O)cc1,outcome,[1],inactive
CO[Si](OC)(c1ccccc1)c1ccccc1,outcome,[5],inactive
O=[Si]=O,outcome,[6],inactive
O=C(O)[C@H](O)[C@@H](O)C(=O)O,outcome,[6],inactive
OCCC(O)CO (stereo not drawn),AC50,[5],14.7 µM (active)
CCC(=O)OCC=Cc1ccccc1,outcome,[5],inactive
Clc1cc(Cl)c(Cl)cc1Cl,outcome,[1],inactive
same,outcome,[7],inactive
N#Cc1ccc(CC(=NNC(=O)Nc2ccc(OC(F)(F)F)cc2)c2cccc(C(F)(F)F)c2)cc1,outcome,[5],inactive
CC(C)(C)c1csc(-c2cc3cc(OCc4ccccc4CC(=O)O)ccc3o2)n1,AC50,[1],22.5 µM (active)
same,outcome,[4],inactive
CC(c1cc(C(C)(C)C)cc(C(C)(C)C)c1O)c1cc(C(C)(C)C)cc(C(C)(C)C)c1O,AC50,[5],5.29 µM (active)
CCCCCCCC[Si](OCC)(OCC)OCC,outcome,[6],inactive
CC(C)c1cccc(C(C)C)c1N1C(=O)c2ccc(O)cc2C1=O,outcome,[6],inactive
same,outcome,[5],inactive
same,outcome,[8],inactive
CCCCN1C(=O)[C@@H]([C@H](O)C2CCCCC2)NC(=O)C12CCN(Cc1ccc(Oc3ccc(C(=O)O)cc3)cc1)CC2,outcome,[1],inactive
same,outcome,[9],inactive
CCc1cccc(CC)c1N(COC)C(=O)CS(=O)(=O)O,outcome,[5],inactive
O=c1c(O)c(-c2ccc(O)c(O)c2)oc2cc(O)cc(O)c12,outcome,[6],inactive
same,AC50,[10],17.2 µM (active)
same,AC50,[11],9.38 µM (active)
CC1(C)CC(N=C=O)CC(C)(CN=C=O)C1 (stereo not drawn),AC50,[6],25 µM (active)
same,outcome,[12],inactive
CCC(C)C(=O)OC (stereo not drawn),outcome,[5],inactive
Cc1ccc2oc(CN(Cc3ccccc3)C(=O)Nc3c(F)cc(F)cc3F)c(-c3ccc(Cl)cc3)c2c1,outcome,[6],inactive
CCCCOCC,AC50,[5],37 µM (active)
Nc1ccc(F)c([N+](=O)[O-])c1,outcome,[5],inactive
O=C1O[C@H]([C@H](O)CO)C(O)=C1O,outcome,[6],inactive
Cc1ccc([N+](=O)[O-])cc1N,outcome,[1],inactive
same,AC50,[12],14.7 µM (active)
same,AC50,[9],26.1 µM (active)
Cc1c(C)c2c(c(C)c1O)CCC(C)(COc1ccc(CC3SC(=O)NC3=O)cc1)O2 (stereo not drawn),AC50,[1],6.75 µM (active)
same,AC50,[12],25 µM (active)
same,outcome,[13],inactive
C#C[C@]1(O)CC[C@H]2[C@@H]3CCC4=Cc5oncc5C[C@]4(C)[C@H]3CC[C@@]21C,AC50,[5],25 µM (active)
O=C(N[C@@H](Cc1ccccc1)[C@@H](O)C(=O)N1C[C@@H](O)[C@@H](O)C1)c1cc2cc(Cl)ccc2[nH]1,outcome,[1],inactive
same,outcome,[12],inactive
c1ccc(C(O[C@@H]2CCCN(CCc3ccc4c(c3)OCO4)C2)c2ccccc2)cc1,AC50,[1],8.81 µM (active)
same,AC50,[12],14.9 µM (active)
same,AC50,[9],22 µM (active)
same,AC50,[11],20.5 µM (active)
Cc1cc(Cc2ccc(N)c(C)c2)ccc1N,outcome,[6],inactive
CC(=O)OCC=C(C)CCC=C(C)CCC=C(C)C,outcome,[5],inactive
CCCCCCCCOC(=O)c1cc(O)c(O)c(O)c1,AC50,[1],13.9 µM (active)
same,outcome,[13],inactive
NC(=O)N1C(=O)C(C(=O)c2cc(Cl)cs2)c2cc(F)c(Cl)cc21 (stereo not drawn),outcome,[6],inactive
same,AC50,[5],25 µM (active)
same,outcome,[2],inactive
CCOC(=O)[C@H](C)O,outcome,[5],inactive
Fc1ccc(Br)cc1,outcome,[5],inactive
C[C@]12C[C@H](O)[C@H]3[C@@H](CCC4=CC(=O)CC[C@@]43C)[C@@H]1CC[C@@H]2C(=O)CO,outcome,[6],inactive
same,outcome,[2],inactive
CC/C=C\C#N,outcome,[5],inactive
CC/C(=C\C(=N/O)C(N)=O)C(C)[N+](=O)[O-] (stereo not drawn),outcome,[6],inactive
same,outcome,[4],inactive
O=C1C=CC(=O)O1,outcome,[5],inactive
CC[C@H]1OC(=O)[C@H](C)[C@@H](O[C@H]2C[C@@](C)(OC)[C@@H](O)[C@H](C)O2)[C@H](C)[C@@H](O[C@@H]2O[C@H](C)C[C@H](N(C)C)[C@H]2O)[C@](C)(O)C[C@@H](C)C(=O)[C@H](C)[C@@H](O)[C@]1(C)O,outcome,[6],inactive
CCCCC/C=C/C=C/C=O,AC50,[5],25 µM (active)
